The full list was thinned out, with hits kept by preference.
mHTT CaM bind: inhibitors of human mutant huntingtin-calmodulin interaction | AlphaScreen His-mHTT/GST-CaM binding, luminescence | inhibition, % at 15 µM | 190,000 tested, 3.6% active
Target sequence (P42858 whole entry, looked up, change not shown): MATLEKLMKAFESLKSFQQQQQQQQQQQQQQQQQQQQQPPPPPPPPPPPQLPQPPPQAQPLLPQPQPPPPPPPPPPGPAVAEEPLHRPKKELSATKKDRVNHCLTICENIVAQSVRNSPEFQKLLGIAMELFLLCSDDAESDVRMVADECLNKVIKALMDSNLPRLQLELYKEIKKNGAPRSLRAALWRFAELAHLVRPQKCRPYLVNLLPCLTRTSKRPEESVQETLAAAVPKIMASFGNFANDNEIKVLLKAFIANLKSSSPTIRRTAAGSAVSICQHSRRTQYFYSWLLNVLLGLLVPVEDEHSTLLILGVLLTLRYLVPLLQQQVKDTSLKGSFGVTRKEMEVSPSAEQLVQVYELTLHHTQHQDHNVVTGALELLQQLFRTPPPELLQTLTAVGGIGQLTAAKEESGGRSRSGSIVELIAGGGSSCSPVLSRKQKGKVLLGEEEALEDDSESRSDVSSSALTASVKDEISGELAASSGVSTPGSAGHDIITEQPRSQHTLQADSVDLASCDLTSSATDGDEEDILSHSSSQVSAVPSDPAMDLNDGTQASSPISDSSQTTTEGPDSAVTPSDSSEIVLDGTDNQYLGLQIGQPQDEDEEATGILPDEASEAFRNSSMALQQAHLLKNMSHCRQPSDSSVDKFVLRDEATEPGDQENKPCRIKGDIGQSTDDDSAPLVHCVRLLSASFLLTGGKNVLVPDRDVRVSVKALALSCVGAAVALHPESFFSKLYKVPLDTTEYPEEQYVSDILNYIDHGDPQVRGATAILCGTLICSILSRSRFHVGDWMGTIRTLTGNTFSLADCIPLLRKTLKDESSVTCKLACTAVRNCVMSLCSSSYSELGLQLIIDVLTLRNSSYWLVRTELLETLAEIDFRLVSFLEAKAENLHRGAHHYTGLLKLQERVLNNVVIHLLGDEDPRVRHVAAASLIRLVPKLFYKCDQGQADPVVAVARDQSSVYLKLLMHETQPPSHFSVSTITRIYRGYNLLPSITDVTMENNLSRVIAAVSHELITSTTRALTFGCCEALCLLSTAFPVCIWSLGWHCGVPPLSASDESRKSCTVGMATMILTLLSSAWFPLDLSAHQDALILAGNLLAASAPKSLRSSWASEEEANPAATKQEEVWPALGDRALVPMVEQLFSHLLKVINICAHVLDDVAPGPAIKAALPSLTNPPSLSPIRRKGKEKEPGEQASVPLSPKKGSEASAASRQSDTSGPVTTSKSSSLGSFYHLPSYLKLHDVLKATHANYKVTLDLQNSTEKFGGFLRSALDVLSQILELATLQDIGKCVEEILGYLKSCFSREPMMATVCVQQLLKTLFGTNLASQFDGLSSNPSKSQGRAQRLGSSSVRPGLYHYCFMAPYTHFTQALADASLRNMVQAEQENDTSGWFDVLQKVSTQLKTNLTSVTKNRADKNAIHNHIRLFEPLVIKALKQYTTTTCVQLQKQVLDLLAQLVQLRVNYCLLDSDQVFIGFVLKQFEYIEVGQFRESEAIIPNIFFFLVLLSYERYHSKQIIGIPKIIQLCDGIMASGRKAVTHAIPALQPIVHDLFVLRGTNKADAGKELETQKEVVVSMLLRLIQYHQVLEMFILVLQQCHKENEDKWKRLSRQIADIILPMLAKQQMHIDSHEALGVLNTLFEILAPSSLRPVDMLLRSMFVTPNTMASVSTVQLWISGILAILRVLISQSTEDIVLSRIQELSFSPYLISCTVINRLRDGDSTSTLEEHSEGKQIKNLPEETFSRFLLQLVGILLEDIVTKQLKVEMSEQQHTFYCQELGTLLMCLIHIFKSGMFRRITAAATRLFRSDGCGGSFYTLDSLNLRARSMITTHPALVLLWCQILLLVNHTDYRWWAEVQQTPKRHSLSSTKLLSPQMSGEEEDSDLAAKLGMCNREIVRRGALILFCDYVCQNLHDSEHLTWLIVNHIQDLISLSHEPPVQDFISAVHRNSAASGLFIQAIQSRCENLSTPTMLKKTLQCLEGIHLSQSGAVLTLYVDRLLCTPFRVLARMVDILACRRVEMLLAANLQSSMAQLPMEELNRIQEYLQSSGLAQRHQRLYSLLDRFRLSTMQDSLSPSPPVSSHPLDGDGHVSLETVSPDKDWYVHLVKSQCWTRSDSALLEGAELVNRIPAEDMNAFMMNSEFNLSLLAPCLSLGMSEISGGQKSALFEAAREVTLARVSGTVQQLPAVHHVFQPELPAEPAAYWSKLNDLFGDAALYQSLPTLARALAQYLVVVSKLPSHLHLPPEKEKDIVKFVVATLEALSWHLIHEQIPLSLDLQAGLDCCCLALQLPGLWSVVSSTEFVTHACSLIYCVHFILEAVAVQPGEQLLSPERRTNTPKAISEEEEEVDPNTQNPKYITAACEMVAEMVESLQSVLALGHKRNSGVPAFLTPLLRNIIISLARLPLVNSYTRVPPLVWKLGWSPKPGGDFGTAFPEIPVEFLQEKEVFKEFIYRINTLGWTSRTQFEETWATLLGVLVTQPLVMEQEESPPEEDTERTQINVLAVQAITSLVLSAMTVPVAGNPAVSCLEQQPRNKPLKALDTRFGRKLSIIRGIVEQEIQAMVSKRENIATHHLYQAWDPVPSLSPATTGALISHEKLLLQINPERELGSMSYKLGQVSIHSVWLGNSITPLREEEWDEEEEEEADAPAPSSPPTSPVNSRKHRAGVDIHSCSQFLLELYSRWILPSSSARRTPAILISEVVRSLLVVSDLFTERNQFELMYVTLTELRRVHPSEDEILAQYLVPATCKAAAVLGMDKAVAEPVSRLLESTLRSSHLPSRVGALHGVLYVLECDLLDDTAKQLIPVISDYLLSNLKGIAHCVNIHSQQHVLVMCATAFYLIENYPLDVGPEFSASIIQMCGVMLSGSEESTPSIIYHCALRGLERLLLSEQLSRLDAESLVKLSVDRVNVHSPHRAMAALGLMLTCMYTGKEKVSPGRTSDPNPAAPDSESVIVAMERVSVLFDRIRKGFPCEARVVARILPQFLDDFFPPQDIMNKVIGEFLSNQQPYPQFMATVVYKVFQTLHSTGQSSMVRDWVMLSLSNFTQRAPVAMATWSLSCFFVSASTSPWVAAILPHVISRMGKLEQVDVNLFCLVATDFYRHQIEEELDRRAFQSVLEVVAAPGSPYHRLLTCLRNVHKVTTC
Pf apPOL block: Pf-apPOL DNA polymerase inhibition. Recombinant Pf-apPOL, molecular beacon fluorescence, 1.5 h. inhibition, % at 10 µM. 210,000 tested, 0.25% active. AID 1794808
Hits are given with their value; - = inactive; . = not tested or not shown; ! = not confirmed by another sample. Cut-off read from the data, not from the text of the source: active = inhibition above about 50%; inactive = the rest.

SMILES | mHTT CaM bind | Pf apPOL block
O=C(/C=C/c1cn(-c2ccccc2)nc1-c1cccnc1)c1ccco1 | 53 | -
CCOc1ccccc1C1N(c2ccc(F)cc2)C(=O)C2CCCN21 (centres undefined) | - | -
NC1=NNC(c2ccccc2)=CS1 | 53.4 | -
COc1ccccc1/C=C1\SC(=O)N(c2ccc(Cl)cc2)C1=O | - | -
Cc1cccc(C(=O)Nc2ccc([N+](=O)[O-])c(NC(=O)c3cccc(C)c3)c2)c1 | - | 79.6
Cc1ccccc1C(=O)Nc1cccnc1N1CCOCC1 | - | -
COc1ccccc1CNc1ccccc1 | - | -
COc1ccc(N2COc3ccc4c(c3C2)OC(=Cc2ccc(OC)c(OC)c2OC)C4=O)cc1 | 81 | -
O=C(c1cccnc1)N1CCC(n2c(-c3ccc(F)cc3)nc3cccnc32)C1 (centres undefined) | - | -
O=C1S/C(=C\c2ccc(O)cc2)C(=O)N1CNc1ccc(I)cc1 | - | -
Cc1cccc(-c2nc(-c3ccc4c(c3)oc(=O)n4C)no2)c1 | - | -
CCNC(=O)C1CCCc2c1[nH]c1ccc(Cl)cc21 (centres undefined) | 100! | -
COc1cccc2cc(C(=O)NC(C)=O)c(=Nc3cccc(C#N)c3)oc12 | - | -
CC1=CC(=O)C=C(C)C1=NOC(=O)c1ccccc1Br | 90 | -
Cc1ccc(C)c(C2=NC3(CCN(C)CC3)NC(c3cc(Cl)ccc3O)C2)c1 (centres undefined) | 98.2 | -
Cc1ccccc1C1CCCN1C(=O)Cc1cccc(Cl)c1 (centres undefined) | - | -
O=C(NC1CC1)C1CCCN(c2ncc(-c3ccc(F)cc3)cn2)C1 (centres undefined) | - | -
COc1ccccc1/C=C/C1=NC(=C/c2cc(Br)ccc2OC)/C(=O)O1 | - | -
CN1CCN(Cc2ccc3c(c2)Cc2ccccc2-3)CC1 | - | -
COc1ccc(C=C2Oc3c(ccc4c3CN(Cc3ccco3)CO4)C2=O)c(OC)c1 | 67.7 | -
O=C(NCc1ccccc1)c1cccc(N2CCNC(c3ccccc3)C2)n1 (centres undefined) | - | -
CCNC(=O)C1CCCN(c2nc3ncn(CC(=O)NC4CCCC4)c(=O)c3s2)C1 (centres undefined) | - | -
Cc1ccc(Nc2nc(-c3ccccc3)cs2)cc1C | 73 | -
CCOc1ccc(N(C)C(=O)c2cc(S(=O)(=O)N3CCc4ccccc43)ccc2F)cc1 | - | -
O=C1C2CC=CCC2C(=O)N1c1ccc(NC2CCCc3ccccc32)c([N+](=O)[O-])c1 (centres undefined) | - | -
SMILES | mHTT CaM bind | Pf apPOL block
CCC(C)Nc1nc(-c2ccccc2O)nc2ccccc12 (centres undefined) | - | -
O=C(CN1CCN(C(=O)Nc2ccc(Br)cc2)CC1=O)NCC1CCCO1 (centres undefined) | - | -
O=C(O)CCc1nc2ccc(O)cc2[nH]1 | - | -
N=C1NC(=O)/C(=C/c2ccccc2Br)S1 | - | -
O=C(c1ccc(N2CCNC(c3ccccc3)C2)nc1)N1CCCC1 (centres undefined) | - | -
CCOC(=O)Cc1csc(NC(=O)c2ncccn2)n1 | 84 | -
COc1ccccc1C1CC(c2ccc(C)cc2)=NN1C(=O)CN1CCCCC1 (centres undefined) | - | -
OC(CNC1CCCC1)Cn1c2ccccc2c2ccccc21 (centres undefined) | - | -
O=C1C(Nc2cccc(O)c2)=C(N2CCCCC2)C(=O)c2ccccc21 | - | -
CC(C)CNCC(O)COC1CCCC1 (centres undefined) | - | -
Cc1cccc(C2=NN(c3ccccc3)[C@@H](C(=O)N3CCOC3=O)[C@@H]2c2ccc([N+](=O)[O-])cc2)c1 | 54 | -
O=C(CCC1CCCC1)N1CCC(Nc2cccnc2)C1 (centres undefined) | - | 67
Cc1ccc(C(=O)N2CCC(n3c(-c4ccoc4)nc4cccnc43)C2)cc1F (centres undefined) | - | -
Cc1ccc(C)c(S(=O)(=O)NCCC2CCN(C(=O)c3ccccc3)CC2)c1 | - | -
Cc1cc(C(=O)N2CCC(c3nc(-c4ccncc4)no3)C2)n[nH]1 (centres undefined) | - | -
Cc1cccc(Nc2nc(-c3c(C)nc4ncccn34)cs2)c1 | 77.0 | -
Cc1cccc(NC(=O)C2CCc3sc(C(=O)N4CCOCC4)cc3C2)c1C (centres undefined) | - | -
O=c1c(=Cc2ccncc2)sc2nc3ccccc3n12 | - | -
O=C1CCC(=O)N1c1ccc(NC2CCCc3ccccc32)c([N+](=O)[O-])c1 (centres undefined) | 66.0 | -
O=C(Cc1csc(NC(=O)C2CCCC2)n1)Nc1nc(-c2cccnc2)cs1 | - | -
COC(=O)c1ccc(NC(=O)Cc2csc(NC(=O)Nc3ccccc3OC)n2)cc1 | - | -
O=C(Nc1cc(Cl)ccc1Cl)c1cccc(S(=O)(=O)N2CCCCC2)c1 | - | -
COc1ccc(NC(=O)c2cn3c(n2)CCCC3)cc1Cl | - | -
COc1cccc(NC(=O)c2cc(Br)ccc2OC)c1 | - | -
O=C(O)c1c[nH]c2ccc(S(=O)(=O)N3CCc4ccccc43)cc2c1=O | - | -
SMILES | mHTT CaM bind | Pf apPOL block
CS(=O)(=O)N1CCc2[nH]nc(-c3ccccc3)c2C1 | - | -
COc1cccc(CC(=O)N2CCc3c(c(C(=O)NCc4cccc(C)c4)nn3C)C2)c1 | 54.4 | -
O=C(c1cc(-c2cccnc2)n[nH]1)N1CCCC1 | - | -
Cc1ccc(CNC(=O)C2CCc3sc(C(=O)N4CCCC4)cc3C2)o1 (centres undefined) | - | -
Cc1c(Cl)cccc1N(CC(=O)Nc1ccc(F)c(Cl)c1)S(C)(=O)=O | 99 | -
CC(=O)C1=C(O)C(=O)N(c2ccccn2)C1c1ccc([N+](=O)[O-])cc1 (centres undefined) | - | -
Cn1c(=O)n(-c2ccc(S(N)(=O)=O)cc2)c(=O)n1C | - | -
O=C1C=CC(=O)N1c1ccc(-c2nc3ccccc3o2)cc1 | 53.0 | -
CC1CCN(C(=O)c2cc3n(n2)C(C(F)(F)F)CC(c2ccccc2)N3)C2CCCCC12 (centres undefined) | 58.0 | -
COc1cccc(C2=NC3(CCN(C)CC3)NC(c3cc(Cl)ccc3O)C2)c1 (centres undefined) | 51.6 | -
Cc1cccc(NC(c2cccc([N+](=O)[O-])c2)c2ccc3ccc(C)nc3c2O)n1 (centres undefined) | 70 | -
CCOc1cccc2c1OC1(C)CC2NC(=O)N1c1cccc(C(=O)NCc2ccccc2)c1 (centres undefined) | - | -
CC1CCCCN1CC(=O)N1N=C(c2ccc(F)cc2)CC1c1cccn1C (centres undefined) | 60 | -
Brc1ccc2[nH]c3c(c2c1)CCC3 | . | -
Cc1cccc(C(=O)NN2CCOCC2)c1 | - | -
CC(O)(CNC(=O)c1cccc(C(F)(F)F)c1)c1ccccc1 (centres undefined) | - | -
Cc1ccccc1NC(=O)N1CCC(N2CCN(Cc3ccccc3)C2=O)CC1 | - | -
O=C1C=C(c2ccccc2)C(=O)C=C1Cl | . | 50
Cc1ccc(C(=O)N2CCC(n3nc(-c4ccsc4)ccc3=O)CC2)cc1 | 100 | -
NC(=O)Cc1nc(-c2ccccn2)n[nH]1 | 99 | -
CC1=C(C(=O)Nc2ccccn2)C(c2cccc(Cl)c2)C2=C(CCCC2=O)N1 (centres undefined) | - | -
CNc1nccc(N2CCC(CC(=O)N3CCN(c4cccc(C)c4)CC3)CC2)n1 | - | -
O=[N+]([O-])c1cc(CN2CCOCC2)c2cccnc2c1O | 100 | -
Cc1cc2c(N3CCC(C(=O)Nc4ccc(C)c(F)c4)CC3)nccc2s1 | - | -
CCc1ccccc1NC(=O)N1CCCC1c1cc(C(C)C)on1 (centres undefined) | - | -
COc1cc(C2CC(=O)Nc3n[nH]c(-c4ccc(Cl)cc4)c32)cc(OC)c1OC (centres undefined) | 100 | -
CN(C)c1ccc(NC(=O)c2ccc(Cl)cc2)cc1 | - | -
c1ccc(-c2n[nH]c(C3CCCN3Cc3ccccn3)n2)cc1 (centres undefined) | 100 | -
